FLuc modulator: firefly luciferase modulation, counter-screen for miR-21 project; AID 588342; 6.9% of 360,000 active; purified FLuc, Km substrates, luminescence inhibition; Potency, µM (titrated, usually from 57.5 µM), actives largely listed as inhibitors; P08659; further: nearly all actives have a fitted effect of over 55% in size
Target sequence (P08659 whole entry, looked up): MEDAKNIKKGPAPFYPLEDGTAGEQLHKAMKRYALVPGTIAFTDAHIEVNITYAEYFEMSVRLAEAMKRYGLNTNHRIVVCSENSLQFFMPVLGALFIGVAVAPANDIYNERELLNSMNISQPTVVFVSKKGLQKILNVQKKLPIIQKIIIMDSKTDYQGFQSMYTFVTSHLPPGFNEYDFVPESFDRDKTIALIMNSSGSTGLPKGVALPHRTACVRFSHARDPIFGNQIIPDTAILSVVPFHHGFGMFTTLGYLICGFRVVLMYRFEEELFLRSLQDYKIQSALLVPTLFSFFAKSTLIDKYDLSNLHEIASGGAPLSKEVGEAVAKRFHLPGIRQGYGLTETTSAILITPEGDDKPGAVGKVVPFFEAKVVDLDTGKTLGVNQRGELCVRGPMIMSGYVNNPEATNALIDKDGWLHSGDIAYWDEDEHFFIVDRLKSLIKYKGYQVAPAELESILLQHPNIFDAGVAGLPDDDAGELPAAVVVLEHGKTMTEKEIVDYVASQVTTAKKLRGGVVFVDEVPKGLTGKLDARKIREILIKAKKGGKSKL
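Biochemical qHTS of compounds, final roughly 60 µM downward over six points, against 10 nM purified firefly luciferase using Km concentrations of substrates (10 uM D-luciferin, 10 uM ATP) in Tris acetate pH 7.5 buffer; luminescence output.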
SMN2 splice up: enhancers of SMN2 splice variant expression; HEK293 SMN2-luciferase splicing reporter, luminescence, 30-36 h; Potency, µM (series often up to 46.1 µM), most hits filed as activators; 2.8% of 210,000 active; AID 1458; further: nearly all actives have a fitted effect of over 55% in size
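HEK293 cells carry an SMN2 […]–luciferase reporter in which exon 7 inclusion puts luciferase in frame. Cells were plated 10-12 h before compound addition, then incubated 30-36 h at 37C. ONE-Glo luminescence was read; sodium butyrate at 4.5 mM final served as control.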
NPC1 prom act: NPC1 promoter activation; Potency, µM (highest dose often 9.22 µM), hits mostly activators; 2.4% of 320,000 active; Huh7 NPC1 promoter luciferase reporter, 24 h; further: nearly all actives have a fitted effect of over 60% in size
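Stably transfected Huh7 (NPC1 promoter→luciferase), 1500 cells/well in Opti-MEM + 10% FBS, 2 h settle, then compound 24 h at 37 °C. Luminescence after 10 min with Amplite reagent.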
Rab9 prom act: activates the Rab9 promoter; Huh7 Rab9 promoter-luciferase reporter, luminescence, 24 h; Potency, µM (highest dose often 9.22 µM), actives largely listed as activators; 2.8% of 320,000 active; further: nearly all actives have a fitted effect of over 60% in size
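Steps: seed 1500 Huh7 Rab9-luc cells per well, rest 2 h at 37 °C; add compound in DMSO; incubate 24 h; add luciferase reagent, 10 min ambient; read luminescence.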
ELG1 genotoxic: genotoxicity induction in ELG1-luciferase HEK293T cells; HEK293T ELG1-luciferase reporter, luminescence, 16 h; Potency, µM (doses to about 46 µM), most hits filed as activators; AID 504466; 1.3% of 330,000 active; further: nearly all actives have a fitted effect of over 60% in size
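Luminescence read-out: rising ELG1-luciferase signal, reflecting elevated ELG1 protein under genetic stress, flags genotoxic compounds. Cells were treated for 16 hr at 37 °C before ONE-Glo detection.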
Large screens that a line does not name were inactive. Rows were chosen to be rich in hits. Some 7.4% of all compounds tested hit in one or more screens of this group. The call rests on the fitted dose curve; in most records, active means well fitted curve in the direction sought with a large enough effect; inconclusive means small, poorly fitted or top-dose-only effect, or another doubt; inactive means no such curve, though single readings can be large; an effect the other way counts as inactive or inconclusive.

COc1ccc(C(=O)COc2ccc(C)cc2NC(C)=O)cc1	NPC1 prom act 3.55µM, Rab9 prom act 1.26µM, ELG1 genotoxic inconclusive (no result: SMN2 splice up)
CC(C)Oc1ccc(C(=O)Nc2nnc(SCC(=O)N3CCOCC3)s2)cc1	FLuc modulator 0.0601µM, SMN2 splice up 1.41µM, NPC1 prom act inconclusive, Rab9 prom act 0.398µM, ELG1 genotoxic inconclusive
O=c1cc(N=Nc2ccc(O)cc2)[nH]c(=O)[nH]1	none (no result: FLuc modulator, NPC1 prom act, Rab9 prom act, ELG1 genotoxic)
Fc1ccccc1COc1ccc(-c2nnn(Cc3ccccc3F)n2)cc1	none
c1ccc2sc(NN=C3CCCCCC3)nc2c1	FLuc modulator 0.338µM, SMN2 splice up 4.47µM, NPC1 prom act 0.355µM, Rab9 prom act 0.224µM, ELG1 genotoxic 0.461µM
CNC(=S)Nc1ccc(C23CC4CC(CC(C4)C2)C3)cc1	FLuc modulator inconclusive (no result: SMN2 splice up)
Cc1ccc(-c2nc3ccccc3[nH]2)cc1NC(=O)c1ccc2c(c1)OCO2	FLuc modulator 10.7µM, NPC1 prom act inconclusive
Cc1[nH]n(-c2ccccc2)c(=O)c1N=Nc1cccc([N+](=O)[O-])c1	FLuc modulator 13µM (no result: SMN2 splice up)
O=c1c(Cl)c(NCc2ccco2)cnn1C12CC3CC(CC(C3)C1)C2	none
O=C(Nc1ccncc1)c1ccc2c(c1)C(=O)N(CC1CCCO1)C2=O (stereo not drawn)	none
CCOC(=O)c1cc2c(=O)n3ccccc3nc2n(C(C)C)c1=NC(=O)C(C)(C)Oc1ccc(Cl)cc1	none (no result: NPC1 prom act, Rab9 prom act, ELG1 genotoxic)
CN(C)S(=O)(=O)c1cccc(C(=O)N=C2N=C3C=CC(Cl)=CN3Cc3ccccc32)c1	FLuc modulator 17µM, NPC1 prom act 2.5µM, Rab9 prom act 3.5µM, ELG1 genotoxic inconclusive (no result: SMN2 splice up)
C#CCN1C(=O)S/C(=C\c2ccc(-c3ccc(Cl)c(C(=O)O)c3)o2)C1=O	FLuc modulator 10.7µM, NPC1 prom act 0.794µM, Rab9 prom act 1.78µM, ELG1 genotoxic 16.4µM (no result: SMN2 splice up)
COc1ccccc1CNC(=O)C1CCCN(c2nnc(-n3c(C)ccc3C)s2)C1 (stereo not drawn)	none (no result: NPC1 prom act, Rab9 prom act, ELG1 genotoxic)
O=C(Nc1ccccc1)c1nc2ccccc2s1	FLuc modulator 1.07µM, SMN2 splice up 3.16µM, NPC1 prom act 2.82µM, Rab9 prom act 2.51µM, ELG1 genotoxic 2.91µM
COc1cccc(N2CCN(C(=O)c3ccc4c(=O)n(CCc5ccccc5)c(=O)[nH]c4c3)CC2)c1	none (no result: NPC1 prom act, Rab9 prom act, ELG1 genotoxic)
COc1cc(/C=C2\NC(=S)NC2=O)ccc1OCc1cccc(C(=O)O)c1	FLuc modulator 0.379µM, ELG1 genotoxic 20.6µM (no result: SMN2 splice up)
COc1ccc(NC(=O)CC2C(=O)N(c3ccc(F)cc3)C(=O)N2Cc2ccco2)cc1 (stereo not drawn)	none (no result: SMN2 splice up, NPC1 prom act, Rab9 prom act, ELG1 genotoxic)
NC(C(=O)O)c1cc(O)cc(O)c1 (stereo not drawn)	none (no result: FLuc modulator, NPC1 prom act, Rab9 prom act, ELG1 genotoxic)
Cc1ccc(NC(=O)c2nnn(-c3ccc4c(c3)OCCO4)c2N)cc1	FLuc modulator 10.7µM, NPC1 prom act 2.24µM, Rab9 prom act 5.62µM, ELG1 genotoxic inconclusive (no result: SMN2 splice up)
CCOc1ccc(S(=O)(=O)N/N=C2/CC(c3ccccc3)Oc3ccccc32)cc1 (stereo not drawn)	FLuc modulator 21µM, SMN2 splice up inconclusive
N#C/C(=C\c1c[nH]c2ccccc12)C(=O)NC1CC1	FLuc modulator 7.57µM, NPC1 prom act 3.55µM, Rab9 prom act inconclusive, ELG1 genotoxic inconclusive (no result: SMN2 splice up)
COc1cc(N=Nc2ccc3ccccc3c2)ccc1O	FLuc modulator 5.4µM, NPC1 prom act 3.2µM, Rab9 prom act inconclusive, ELG1 genotoxic 12µM (no result: SMN2 splice up)
CCCn1nc2cc(C(=O)NCCc3ccc(C)cc3)ccc2c1OCC	none
Cc1cnc(CNc2ncncc2-c2ccccc2C(F)(F)F)cn1	none (no result: FLuc modulator, NPC1 prom act, Rab9 prom act, ELG1 genotoxic)
Cc1nc(N)sc1-c1csc(Nc2ncccn2)n1	FLuc modulator 3.01µM, SMN2 splice up 5.62µM, NPC1 prom act inconclusive, Rab9 prom act 0.562µM, ELG1 genotoxic 23.1µM
COc1ccc(C(=O)C2CCCN(C(=O)CCc3scnc3C)C2)c(C)c1 (stereo not drawn)	FLuc modulator 19µM, NPC1 prom act inconclusive, Rab9 prom act inconclusive, ELG1 genotoxic inconclusive (no result: SMN2 splice up)
Cc1nn2cc(-c3ccc(OC(C)C)cc3)nc2s1	FLuc modulator 1.3µM (no result: NPC1 prom act, Rab9 prom act, ELG1 genotoxic)
Cc1ccc2nc(NC(=S)NC(=O)c3cccs3)sc2c1	FLuc modulator 1.07µM, SMN2 splice up inconclusive, NPC1 prom act 3.55µM, Rab9 prom act 1.12µM, ELG1 genotoxic inconclusive
CCOc1ccc(NC(=O)C2CCN(c3nnc(-n4c(C)ccc4C)s3)CC2)cc1	none (no result: NPC1 prom act, Rab9 prom act, ELG1 genotoxic)
CCCCOc1ccc(-c2cc(C(=O)NNC(=S)NCC)c3ccccc3n2)cc1	FLuc modulator 0.0757µM, SMN2 splice up 3.16µM, NPC1 prom act inconclusive, Rab9 prom act inconclusive, ELG1 genotoxic inconclusive
COCCCNC(=O)CCC(=O)Nc1ccc2nc(N3CCOCC3)cc(C)c2c1	FLuc modulator inconclusive, SMN2 splice up inconclusive, Rab9 prom act inconclusive
Cc1cc(C)cc(OCC(=O)Nc2cccc(S(=O)(=O)NC3=NCCC3)c2)c1	none (no result: SMN2 splice up)
O=C(c1ccco1)N1CCN(c2ncccn2)CC1	none
OCC1O[C@H]([S-])[C@H](O)[C@@H](O)[C@@H]1O.[Au+] (stereo partly drawn)	none (no result: FLuc modulator, SMN2 splice up, ELG1 genotoxic)
COCCCNC(=S)NNC(=O)c1ccc2c(c1)OCO2	none
Cc1cc2nn(-c3ccc(F)cc3)nc2cc1N	FLuc modulator 0.757µM, NPC1 prom act 2.51µM, Rab9 prom act 3.16µM, ELG1 genotoxic 1.64µM (no result: SMN2 splice up)
COCc1nn2c(N)c(C#N)cnc2c1-c1ccccc1	FLuc modulator 13.5µM
CN1C(=O)CC(c2ccco2)Sc2ccccc21 (stereo not drawn)	SMN2 splice up inconclusive, ELG1 genotoxic inconclusive
COc1ccc(C(=O)CC(=O)C(=O)Nc2cc(OC)ccc2OC)cc1	none (no result: SMN2 splice up)
O=C(Nc1nc2ccccc2[nH]1)C1CCC1	FLuc modulator 17µM, SMN2 splice up 13µM, NPC1 prom act inconclusive, Rab9 prom act 2.8µM, ELG1 genotoxic inconclusive
O=[N+]([O-])c1cccc(C2=NC(c3ccccc3)CO2)c1 (stereo not drawn)	FLuc modulator 27µM, NPC1 prom act inconclusive, Rab9 prom act inconclusive, ELG1 genotoxic inconclusive
CCOc1ccccc1NC(=O)n1ncc2c(C)cccc21	FLuc modulator 7.6µM, NPC1 prom act 4µM, Rab9 prom act 2.5µM (no result: SMN2 splice up)

Compound activity as filed in PubChem.
